Bioassay records from PubChem.
EZH2 inh: blocks human EZH2/PRC2 H3K27 methylation; Q15910; DELFIA TRF, 1 h; inhibition, % at 12.5 µM; 57,000 compounds, 0.35% hits; AID 651548;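 active = mean inhibition of replicates at least 50% and every single replicate also reaching 50%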;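 also: dimethyl H3K27 on biotinylated H3 21-44 peptide detected by antibody; plate controls were median neutral control wells for no effect and median positive control wells for full effect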
* = called active by the depositor. Only a selection was taken, and hits are over-represented in it overall.

SMILES | EZH2 inh
CCCNc1ncnc2ccccc12 | -7
C[C@@H]1O[C@@H](O[C@H]2[C@@H]3C=CO[C@@H](O[C@@H]4O[C@H](CO)[C@@H](O)[C@H](O)[C@H]4O)[C@@H]3[C@@]3(CO)O[C@@H]23)[C@H](OC(=O)/C=C/c2ccc(O)c(O)c2)[C@H](O)[C@H]1O | 18
Cc1ccc(NC(=O)CSc2nc(-c3cccs3)cc(C(F)(F)F)n2)c([N+](=O)[O-])c1 | 13
COc1ccc(NC(=O)c2ccc(OCC(=O)Nc3cccc(C)c3C)cc2)cc1Cl | -14
NC(=O)c1c(NC(=O)C(Cc2ccccc2)N2C(=O)c3ccccc3C2=O)sc2c1CCCC2 (stereo not drawn) | -12
COC(=O)C1=CO[C@@H](O[C@@H]2O[C@H](CO)[C@@H](O)[C@H](O)[C@H]2O)[C@H]2[C@@H]1[C@H](OC(=O)/C=C/c1ccc(O)cc1)C[C@]2(C)OC(C)=O | 3
COc1ccc(C2C(C(=O)Nc3cc(OC)c(Cl)cc3OC)=C(C)Nc3ncnn32)c(OC)c1 (stereo not drawn) | 8
O=C(CCCCCCC(=O)Nc1ccccc1O)N/N=C/c1cc2c(cc1Br)OCO2 | 33
O=C(CN1C(=O)C2C3C=CC(C4CC34)C2C1=O)Nc1ccc(Oc2ccccc2)cc1 (stereo not drawn) | 11
COc1ccc(S(=O)(=O)N(C)CC(=O)Nc2ccc(Br)cc2F)cc1 | -3
COC(=O)C1=CO[C@@H](O[C@@H]2O[C@H](CO)[C@@H](O)[C@H](O)[C@H]2O)[C@@H]2[C@@](C)(O)[C@@H](OC(=O)/C=C/c3ccc(OC)c(O)c3)C[C@]12O | 52*
CC(=O)CCc1ccc(Oc2ccc(C(F)(F)F)cn2)cc1 | -1
CC1(C)CC[C@]2(C(=O)O)CC[C@]3(C)C(=CCC4[C@@]5(C)C[C@@H](O)[C@H](O)[C@@](C)(CO)C5CC[C@]43C)[C@@H]2[C@@H]1O (stereo partly drawn) | 55*
C=CC(C)(O)CC/C=C(\C)C(=O)OCC1CCC2C(C(=O)O)=COC(OC3OC(CO)C(O)C(O)C3O)C12 (stereo not drawn) | 0
CC(=O)Nc1ccc(NC(=O)CN(c2ccc(Cl)c(C(F)(F)F)c2)S(C)(=O)=O)cc1 | -27
O=C(CCCCCC(=O)N/N=C/c1ccco1)NO | 24
C[C@@H]1O[C@@H](Oc2cc(O)c3c(=O)c(O[C@@H]4O[C@@H](C)[C@H](O)[C@@H](O[C@@H]5OC[C@@H](O)[C@H](O)[C@H]5O)[C@H]4O[C@@H]4O[C@H](CO)[C@@H](O)[C@H](O)[C@H]4O)c(-c4ccc(O)cc4)oc3c2)[C@H](O)[C@H](O)[C@H]1O | 15
COC(=O)C1=COC(O[C@@H]2O[C@H](CO)[C@@H](O)[C@H](O)[C@H]2O)[C@@H]2[C@@H](C)[C@@H](OC(=O)/C=C/c3ccc(O)c(O)c3)[C@@H](O)[C@H]12 (stereo partly drawn) | 4
Cc1cc(C)c(OCC(=O)Nc2ccccc2-c2nc3ccccc3s2)c(Br)c1 | 0
CC1CC(=O)[C@]2(C)CC[C@]3(C)C(C(=O)C(O)C4[C@@]5(C)CC[C@H](O)C(C)(C(=O)O)C5CC[C@]43C)C2C1C (stereo partly drawn) | 70*
Cc1ccc(-n2c(C)nnc2SCC(=O)Nc2ccc(Br)cc2F)cc1 | -5
C[C@@H]1O[C@@H](Oc2ccc(C3Oc4cc(O)cc(O)c4C(=O)C3O)cc2O)[C@H](O)[C@H](O)[C@H]1O (stereo partly drawn) | 97*
COc1ccc(C(=O)Nc2cccc(N=[N+]=[N-])c2)cc1 | -27
CC1=CC(=O)OC1(O)CCC(C)CC(=O)O (stereo not drawn) | 100*
CS(=O)(=O)N(CC(=O)Nc1ccc2ccccc2c1)c1cccc2ccccc12 | 2
SMILES | EZH2 inh
Cc1nn(Cc2ccccc2Cl)c(C)c1NC(=O)C1CC(c2ccc(Cl)cc2)=NO1 (stereo not drawn) | 1
COC(=O)C(CC#Cc1ccc2c(c1)[C@]1(C(=O)N2)[C@H](C(=O)O)[C@H]2C(=O)O[C@H](c3ccccc3)[C@H](c3ccccc3)N2[C@@H]1c1ccc(OCCO)cc1)C(=O)OC | 40
Cc1nc(SCC(=O)c2cc3ccccc3oc2=O)c(C#N)c(C)c1C | -14
Oc1ccc(Br)cc1CNc1nc2ccccc2[nH]1 | 9
O=C(CCNc1ccc(Cl)c(C(F)(F)F)c1)c1ccccc1 | 56*
Cc1cc(Oc2ccccc2)nc(SCC(=O)Nc2ccc(Cl)cc2Cl)n1 | 19
